Reference: PubChem BioAssay (EPA / NIEHS)
Where “and” joins values, the source holds several entries; their conditions need not be identical. Equal values may be shown once. Some compounds were tested as several samples or in several runs, with calls that do not always agree. Calls of active or inactive are those of the source. The calls were made as follows: active = hit-call score of the fitted dose curve at least 0.9, where 1 is the maximum; inactive = score below 0.9.

Columns and labels:
[1] = APR_HepG2_NuclearSize_72hr: Apredica 72-hour HepG2 Assay for Nuclear Size (AID 2282925); details: high-content imaging, actives raise or lower the signal
Outline: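 Nuclear size was read by high-content imaging of Hoechst 33342 stain after formaldehyde fixation. Compounds ran 72 h on HepG2 at 0.39 to 200 uM, with final DMSO 0.5% v/v. Curves fitted both directions relative to DMSO control.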

[2] = ATG_CRE_CIS: Attagene CIS-FACTORIAL HepG2 Assay for human cAMP Responsive Element (CRE) binding protein 3 (AID 2282926); details: HepG2 CRE cis-reporter, Attagene multiplexed mRNA; actives raise or lower the signal
Outline: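 Endogenous transcription factor activity read via CRE-regulated reporter transcripts in transfected HepG2 cells. After 24 h exposure, RNA was reverse-transcribed, amplified, fluorescently labelled and sized by capillary electrophoresis; gain or loss fitted against DMSO.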

[3] = target: CCAAT/enhancer-binding protein beta (Homo sapiens) (UniProt P17676); assay: ATG_C_EBP_CIS: Attagene CIS-FACTORIAL HepG2 Assay for human CCAAT/Enhancer Binding Protein (C/EBP) beta (AID 2282927); details: HepG2 Attagene cis-factorial transcription factor reporter; actives raise or lower the signal
Chain of CCAAT/enhancer-binding protein beta (Homo sapiens) (P17676 whole entry, looked up): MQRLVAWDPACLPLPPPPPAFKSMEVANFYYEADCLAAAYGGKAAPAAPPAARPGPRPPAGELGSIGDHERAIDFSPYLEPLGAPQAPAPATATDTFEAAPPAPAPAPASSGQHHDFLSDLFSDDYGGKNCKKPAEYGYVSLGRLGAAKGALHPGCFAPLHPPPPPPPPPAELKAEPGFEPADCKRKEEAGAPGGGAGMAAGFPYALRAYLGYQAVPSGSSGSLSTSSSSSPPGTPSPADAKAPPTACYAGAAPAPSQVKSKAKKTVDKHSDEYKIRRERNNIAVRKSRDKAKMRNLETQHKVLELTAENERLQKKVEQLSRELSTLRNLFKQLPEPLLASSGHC
Outline: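 Endogenous transcription factor activity in human liver HepG2 cells is inferred from induction of a CEBPB-linked reporter mRNA. Exposure lasts 24 h; activity is fitted in both directions relative to DMSO.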

[4] = ATG_CMV_CIS: Attagene CIS-FACTORIAL HepG2 Assay for human CMV (Internal Marker) (AID 2282928); details: HepG2 CMV promoter reporter, transcription factor profiling; actives raise or lower the signal;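 also: endpoint acts as a background internal control marker rather than a target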
Outline: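 Readout: fluorescent reporter cDNA fragments separated by capillary electrophoresis after RT-PCR and HpaI cut. Cells: HepG2 carrying transfected cis-promoter reporter constructs, dosed 24 h. Endpoint serves as background internal-marker control, fit bidirectionally versus DMSO.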

[5] = ATG_DR4_LXR_CIS: Attagene CIS-FACTORIAL HepG2 Assay for human Liver X Receptor (LXR), DR4 submotif (AID 2282929); details: HepG2 Attagene DR4 cis-reporter, mRNA transcription; actives raise or lower the signal
Outline: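 Fluorescence intensity of labelled reporter cDNA fragments, separated by capillary electrophoresis, gives the signal. HepG2 cells bearing cis-regulated reporter constructs were treated 24 h; activity fitted bidirectionally relative to DMSO negative control.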

[6] = target: Aryl hydrocarbon receptor (Homo sapiens) (UniProt P35869); assay: ATG_Ahr_CIS: Attagene CIS-FACTORIAL HepG2 Assay for human Aryl Hydrocarbon Receptor (Ahr) (AID 2282930); details: HepG2 AhR cis-factorial reporter transcription; actives raise or lower the signal
Chain of Aryl hydrocarbon receptor (Homo sapiens) (P35869 whole entry, looked up): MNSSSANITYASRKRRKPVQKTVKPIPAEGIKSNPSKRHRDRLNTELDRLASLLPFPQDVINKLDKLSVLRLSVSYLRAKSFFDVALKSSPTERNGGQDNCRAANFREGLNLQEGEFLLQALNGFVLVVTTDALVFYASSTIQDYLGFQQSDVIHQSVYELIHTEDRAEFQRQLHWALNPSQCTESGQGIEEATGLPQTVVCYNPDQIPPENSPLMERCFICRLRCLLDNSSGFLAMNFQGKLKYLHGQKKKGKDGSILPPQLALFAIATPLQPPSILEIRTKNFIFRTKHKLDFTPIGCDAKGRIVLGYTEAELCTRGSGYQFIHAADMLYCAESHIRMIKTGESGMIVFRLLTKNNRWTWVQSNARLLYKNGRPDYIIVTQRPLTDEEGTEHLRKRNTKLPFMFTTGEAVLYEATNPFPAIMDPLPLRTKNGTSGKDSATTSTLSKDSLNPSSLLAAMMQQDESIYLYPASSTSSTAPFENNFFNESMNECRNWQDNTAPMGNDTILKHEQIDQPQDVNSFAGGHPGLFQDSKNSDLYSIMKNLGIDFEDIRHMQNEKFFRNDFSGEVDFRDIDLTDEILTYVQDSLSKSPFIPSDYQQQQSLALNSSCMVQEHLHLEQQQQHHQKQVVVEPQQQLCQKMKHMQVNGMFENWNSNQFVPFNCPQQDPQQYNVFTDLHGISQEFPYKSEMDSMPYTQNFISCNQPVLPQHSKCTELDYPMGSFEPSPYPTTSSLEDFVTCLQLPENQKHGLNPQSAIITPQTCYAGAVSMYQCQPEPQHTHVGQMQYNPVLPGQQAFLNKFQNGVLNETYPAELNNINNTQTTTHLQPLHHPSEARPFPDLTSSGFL
Outline: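 Transient MRTU transfection of HepG2 → 24 h compound exposure → total RNA, oligo(dT) RT → PCR, 6-FAM extension, HpaI cut → CE fluorescence. DMSO = baseline; bidirectional curve fit.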

[7] = ATG_AP_1_CIS: Attagene CIS-FACTORIAL HepG2 Assay for human Activator Protein 1 (AP-1) (AID 2282931); details: HepG2 Attagene cis-factorial AP-1 reporter mRNA; actives raise or lower the signal
Outline: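 Multiplexed HepG2 reporter assay, 24 h dosing. mRNA induction detected by RT-PCR plus capillary electrophoresis. Activity fitted in both directions against DMSO.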

[8] = ATG_AP_2_CIS: Attagene CIS-FACTORIAL HepG2 Assay for human Activator Protein 2 (AP-2) (AID 2282932); details: HepG2 AP-2 cis-reporter, Attagene transcription factor profiling; actives raise or lower the signal
Outline: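 Transiently transfected HepG2 cells are exposed to chemical for 24 h. Reporter transcripts are then measured as fluorescence following RT-PCR and capillary separation, and gain- or loss-of-signal is fitted relative to DMSO.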

[9] = ATG_BRE_CIS: Attagene CIS-FACTORIAL HepG2 Assay for human Bone Morphogenetic Protein (BMP) Response Element (BRE) (AID 2282933); details: HepG2 BMP response element reporter, Attagene transcription factor profiling; actives raise or lower the signal
Outline: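 HepG2 cells transiently transfected with multiplexed cis-element reporter units were dosed with chemical for 24 h. Reporter mRNA was measured by RT-PCR with fluorescent labelling, HpaI digestion and capillary electrophoresis; bidirectional fitting relative to DMSO.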

[10] = target: Retinoic acid receptor alpha (Homo sapiens) (UniProt P10276); assay: ATG_DR5_RAR_CIS: Attagene CIS-FACTORIAL HepG2 Assay for human Retinoic Acid Receptor Alpha (RARE), DR5 submotif (AID 2282934); details: HepG2 Attagene cis-factorial RARE DR5 reporter, mRNA; actives raise or lower the signal;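 as to AC50: reporter responds to endogenous RAR alpha beta and gamma in HepG2 not RARA alone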
Chain of Retinoic acid receptor alpha (Homo sapiens) (P10276 whole entry, looked up): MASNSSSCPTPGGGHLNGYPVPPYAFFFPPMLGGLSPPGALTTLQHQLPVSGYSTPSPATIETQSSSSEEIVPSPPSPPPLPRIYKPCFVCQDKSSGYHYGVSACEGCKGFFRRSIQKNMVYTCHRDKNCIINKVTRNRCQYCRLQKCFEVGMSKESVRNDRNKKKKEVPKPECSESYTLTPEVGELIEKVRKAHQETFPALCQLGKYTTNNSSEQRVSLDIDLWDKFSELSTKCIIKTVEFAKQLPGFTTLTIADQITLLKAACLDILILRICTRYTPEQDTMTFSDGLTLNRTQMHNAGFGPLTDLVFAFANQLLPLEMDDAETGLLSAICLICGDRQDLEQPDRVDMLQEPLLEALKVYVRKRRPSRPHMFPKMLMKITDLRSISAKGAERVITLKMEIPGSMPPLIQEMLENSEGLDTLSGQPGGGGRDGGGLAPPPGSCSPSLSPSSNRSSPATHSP
Outline: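 Transient MRTU transfection of HepG2; 24 h compound treatment; TriZol RNA, oligo(dT) RT, PCR, FAM labelling, capillary electrophoresis. Bidirectional fit vs DMSO. Endogenous TF activity at DR5 RARE.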

[11] = target: Transcription factor E2F1 (Homo sapiens) (UniProt Q01094); assay: ATG_E2F_CIS: Attagene CIS-FACTORIAL HepG2 Assay for human E2F Transcription Factor 1 (AID 2282935); details: HepG2 Attagene cis-reporter, E2F reporter RNA transcripts; actives raise or lower the signal
Chain of Transcription factor E2F1 (Homo sapiens) (Q01094 whole entry, looked up): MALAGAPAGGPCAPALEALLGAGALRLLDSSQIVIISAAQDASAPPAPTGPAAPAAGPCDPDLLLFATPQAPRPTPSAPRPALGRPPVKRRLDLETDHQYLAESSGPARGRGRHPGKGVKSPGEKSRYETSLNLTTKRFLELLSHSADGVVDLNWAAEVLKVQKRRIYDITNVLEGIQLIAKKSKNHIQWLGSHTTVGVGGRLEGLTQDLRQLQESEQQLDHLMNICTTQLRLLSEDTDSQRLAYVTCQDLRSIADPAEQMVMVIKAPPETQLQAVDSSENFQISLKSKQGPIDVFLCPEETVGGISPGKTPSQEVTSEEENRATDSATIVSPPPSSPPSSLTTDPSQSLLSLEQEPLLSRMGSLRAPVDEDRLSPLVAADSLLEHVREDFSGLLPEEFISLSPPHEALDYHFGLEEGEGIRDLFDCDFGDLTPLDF
Outline: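 Fluorescent RT-PCR products, digested with HpaI for 2 h at 37 C, are separated by capillary electrophoresis. Source RNA comes from transfected HepG2 cultures treated for 24 h.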

[12] = ATG_E_Box_CIS: Attagene CIS-FACTORIAL HepG2 Assay for human Enhancer Box (E-box) (AID 2282936); details: HepG2 E-box cis-reporter transcription, actives raise or lower the signal
Outline: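 Fluorescent reporter fragments separated by capillary electrophoresis gave the signal; mRNA came from HepG2 cells transfected with cis-element reporters and treated 24 h. Curves fitted bidirectionally relative to DMSO controls.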

[13] = ATG_M_61_CIS: Attagene CIS-FACTORIAL HepG2 Assay for M61 Transcription Factor (Internal Marker) (AID 2282937); details: HepG2 Attagene CIS-FACTORIAL M61 internal marker reporter; actives raise or lower the signal
Outline: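 Endogenous transcription factor activity in HepG2 is read through transiently transfected cis-element reporter units. After 24 h dosing, RNA undergoes reverse transcription, PCR and primer extension with 6-FAM before capillary electrophoresis; DMSO-referenced bidirectional fit.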

[14] = ATG_EGR_CIS: Attagene CIS-FACTORIAL HepG2 Assay for human Early Growth Response 1 (EGR1) (AID 2282938); details: HepG2 Attagene CIS-FACTORIAL EGR reporter mRNA; actives raise or lower the signal
Outline: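 Activity is taken as induction or loss of reporter mRNA versus DMSO, fitted bidirectionally. Transcripts from cis-regulated reporter units in transiently transfected HepG2 were measured after 24 h by RT-PCR with capillary electrophoresis.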

[15] = ATG_M_19_CIS: Attagene CIS-FACTORIAL HepG2 Assay for M19 Transcription Factor (Internal Marker) (AID 2282939); details: HepG2 Attagene CIS-FACTORIAL M19 internal marker reporter; actives raise or lower the signal
Outline: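 HepG2 cells transiently transfected with cis-regulated multiple reporter transcription units were dosed for 24 h; reporter mRNA was quantified by RT-PCR, 6-FAM primer-extension labelling, HpaI digestion and capillary electrophoresis, with bidirectional fitting against DMSO baseline.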

[16] = ATG_ERE_CIS: Attagene CIS-FACTORIAL HepG2 Assay for Estrogen Response Element (ERE) (AID 2282940); details: HepG2 ERE cis-reporter, Attagene RNA transcript; actives raise or lower the signal
Outline: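 HepG2 cells transiently transfected with cis-promoter-driven multiplexed reporter transcription units report endogenous TF activity. After 24 h compound exposure, reporter mRNA is quantified by RT-PCR with capillary electrophoresis fluorescence; bidirectional fitting versus DMSO baseline.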

[17] = ATG_Ets_CIS: Attagene CIS-FACTORIAL HepG2 Assay for human Erythroblast Transformation Specific (ETS) (AID 2282941); details: HepG2 ETS cis-reporter transcription, actives raise or lower the signal
Outline: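 RT-PCR/capillary electrophoresis fluorescence read-out of reporter mRNA; HepG2 transient multi-reporter transfection; 24 h compound exposure; gain or loss of signal fitted bidirectionally relative to DMSO.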

[18] = target: Hepatocyte nuclear factor 3-beta (Homo sapiens) (UniProt Q9Y261); assay: ATG_FoxA2_CIS: Attagene CIS-FACTORIAL HepG2 Assay for human Forkhead box A2 (FOXA2) (AID 2282942); details: HepG2 cis-reporter transcription factor activity, 24 h; actives raise or lower the signal
Chain of Hepatocyte nuclear factor 3-beta (Homo sapiens) (Q9Y261 whole entry, looked up): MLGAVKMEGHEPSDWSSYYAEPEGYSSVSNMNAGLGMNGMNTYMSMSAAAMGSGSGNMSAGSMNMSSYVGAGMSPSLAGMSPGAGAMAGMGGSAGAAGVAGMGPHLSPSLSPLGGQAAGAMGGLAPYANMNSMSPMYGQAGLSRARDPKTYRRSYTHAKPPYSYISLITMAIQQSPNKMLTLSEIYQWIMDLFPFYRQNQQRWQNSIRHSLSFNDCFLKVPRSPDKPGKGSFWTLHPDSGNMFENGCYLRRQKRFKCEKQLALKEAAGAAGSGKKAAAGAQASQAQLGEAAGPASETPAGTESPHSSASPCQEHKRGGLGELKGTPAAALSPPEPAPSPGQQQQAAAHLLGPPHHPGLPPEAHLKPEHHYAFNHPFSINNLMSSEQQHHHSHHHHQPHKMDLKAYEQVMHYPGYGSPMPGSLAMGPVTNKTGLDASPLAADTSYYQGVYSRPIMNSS
Outline: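 Reporter transcript induction is measured by fluorescence after capillary electrophoresis of RT-PCR products from HepG2 cells exposed 24 h. Cis-regulated reporter units report endogenous factor activity; curves fitted both directions against DMSO.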

[19] = ATG_FoxO_CIS: Attagene CIS-FACTORIAL HepG2 Assay for human Forkhead box O (FoxO) (AID 2282943); details: HepG2 Attagene cis-reporter, FoxO element, mRNA; actives raise or lower the signal
Outline: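 HepG2, transient MRTU transfection (cis element, endogenous TFs). Dose 24 h. TriZol RNA → oligo(dT) RT → PCR → 6-FAM primer extension → HpaI cut → CE. Gain/loss vs DMSO.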

[20] = ATG_GATA_CIS: Attagene CIS-FACTORIAL HepG2 Assay for human GATA Binding Protein (AID 2282944); details: HepG2 GATA cis-element reporter, Attagene multiplex mRNA; actives raise or lower the signal
Outline: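 HepG2 cells transiently transfected with multiplexed cis-element reporter units reflecting endogenous transcription factor activity; reporter mRNA measured after 24 h dosing by RT-PCR, 6-FAM labeling, HpaI digestion and capillary electrophoresis. Bidirectional fitting versus DMSO baseline.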

Measured: AC50

CCNc1nc(Cl)nc(NCC)n1
inactive: all assays above

CS/C(C)=N/OC(=O)N(C)SN(C)C(=O)O/N=C(\C)SC
inactive: all assays above

OC(c1ccc(Cl)cc1)(c1cncnc1)c1ccccc1Cl (configuration not stated)
inactive: [1] | [2] | [3] | [4] | [5] | [6] | [7] | [8] | [9] | [10] | [11] | [12] | [13] | [14] | [15] | [16] | [17] | [18] | [19] | [20]
active: [4] 2.95 µM | [5] 13.1 µM | [7] 13.3 µM | [9] 19.8 µM | [10] 13.1 µM | [12] 2.6 µM | [16] 3.79 µM | [20] 12.9 µM

N#Cc1nn(-c2c(Cl)cc(C(F)(F)F)cc2Cl)c(N)c1S(=O)C(F)(F)F (configuration not stated)
active: [2] 17.5 µM | [3] 18.1 µM | [5] 50.5 µM | [7] 9.67 µM | [9] 24.8 µM | [10] 7.78 µM | [12] 29 µM | [14] 35.8 µM
inactive: [1] | [2] | [3] | [4] | [5] | [6] | [7] | [8] | [9] | [10] | [11] | [12] | [13] | [14] | [15] | [16] | [17] | [18] | [19] | [20]

COc1ccc(C(c2ccc(OC)cc2)C(Cl)(Cl)Cl)cc1
active: [6] 15.2 µM | [7] 39.8 µM and 59.5 µM and 34.4 µM | [9] 29.7 µM and 15.5 µM | [10] 19.7 µM | [12] 27 µM and 5.64 µM | [16] 5.09 µM [middle of 4 runs]
inactive: [1] | [2] | [3] | [4] | [5] | [6] | [7] | [8] | [9] | [10] | [11] | [12] | [13] | [14] | [15] | [16] | [17] | [18] | [19] | [20]
